From the antibiotic and cytotoxicity screens of Wong et al. (2023)
The campaign covered roughly 39,000 compounds. About 3,300 (8.5%) were called active. The list comes from a sample in which actives are over-represented; it also holds similar structures and randomly drawn compounds.

test system: HepG2; assay: cytotoxicity call (relative viability < 0.9); conditions: 10 µM

| SMILES | cytotoxicity call |
| --- | --- |
| O=C(C[C@@H]1CC=CCCC(=O)OC[C@@H](Cc2c[nH]c3ccccc23)NC1=O)N[C@H](CO)Cc1ccccc1 | inactive |
| O=c1cn[nH]c(NC2CCCC2)n1 | inactive |
| C[C@@H]1CN([C@H](C)CO)C(=O)c2cc(NC(=O)Nc3ccc(C(F)(F)F)cc3)ccc2O[C@@H]1CN(C)Cc1ccc(-c2ccccc2)cc1 | active |
| C[C@@H]1CCCCO[C@H](CN(C)C(=O)Nc2ccc(F)cc2)[C@H](C)CN([C@@H](C)CO)C(=O)c2cc(NC(=O)CCC(F)(F)F)ccc2O1 | inactive |
| C[C@H]1CCCCO[C@H](CN(C)Cc2ccncc2)[C@@H](C)CN([C@@H](C)CO)C(=O)c2cc(NC(=O)Nc3ccc(C(F)(F)F)cc3)ccc2O1 | active |
| C=C(C(=O)O)[C@@H](CCCCCCOC(=O)C(=O)OCCCCCC[C@@H](C(=C)C(=O)O)C(=O)O)C(=O)O | inactive |
| C[C@H]1CCCCO[C@@H](CN(C)S(=O)(=O)c2ccc(Cl)cc2)[C@@H](C)CN([C@@H](C)CO)C(=O)c2cc(NS(=O)(=O)c3ccc(Cl)cc3)ccc2O1 | inactive |
| C[C@H]1CCCCO[C@H](CN(C)C(=O)Nc2ccc(C(F)(F)F)cc2)[C@@H](C)CN([C@@H](C)CO)C(=O)c2cc(NS(=O)(=O)c3cccs3)ccc2O1 | inactive |
| C[C@H]1CN([C@@H](C)CO)C(=O)c2cccc(NC(=O)CCCCCC(=O)Nc3ccccc3N)c2O[C@@H]1CN(C)CC1CCCCC1 | active |
| C=CC1=C(C)C(=Cc2[nH]c(Cc3[nH]c(C=C4NC(=O)C(C)=C4C=C)c(C)c3CCC(=O)O)c(CCC(=O)O)c2C)NC1=O | inactive |
| Nc1ncnc2c1ncn2CCO | inactive |
| CO[C@H]1CN(C)C(=O)c2cc(NC(=O)NC3CCCCC3)ccc2OC[C@@H](C)N(CCc2ccccc2)C[C@@H]1C | inactive |
| COc1ccc(C2=N[C@H](c3ccc(Cl)cc3)[C@H](c3ccc(Cl)cc3)N2C(=O)N2CCNC(=O)C2)c(OC(C)C)c1 | inactive |
| C[C@@H]1CN([C@H](C)CO)C(=O)c2c(c3ccccc3n2C)-c2ccccc2CO[C@H]1CN(C)Cc1ccc2c(c1)OCCN2C | inactive |
| O=[N+]([O-])c1ccc2nc(CO)[nH]c2c1 | inactive |
| C[C@H]1CN([C@@H](C)CO)C(=O)c2cccc(NC(=O)c3ccc(-c4nccs4)cc3)c2O[C@@H]1CN(C)CC1CCCCC1 | inactive |
| COc1ccc(S(=O)(=O)N(C)C[C@@H]2Oc3ncc(-c4ccncc4)cc3C(=O)N([C@H](C)CO)C[C@H]2C)cc1 | inactive |
| C[C@@H]1CCCCO[C@@H](CN(C)C(=O)Cc2ccccc2)[C@H](C)CN([C@@H](C)CO)C(=O)c2cc(NS(=O)(=O)c3cccs3)ccc2O1 | inactive |
| COc1ccc(NC(=O)N(C)C[C@@H]2Oc3ncc(C#C[C@H](C)O)cc3C(=O)N([C@@H](C)CO)C[C@H]2C)cc1 | inactive |
| Cc1noc(C)c1S(=O)(=O)N(C)C[C@H]1Oc2ccc(NC(=O)NC(C)C)cc2CC(=O)N([C@@H](C)CO)C[C@@H]1C | inactive |
| C[C@@H]1CCCCO[C@H](CN(C)CC2CCCCC2)[C@H](C)CN([C@H](C)CO)C(=O)c2cc(NS(=O)(=O)c3ccc(Cl)cc3)ccc2O1 | inactive |
| CC(C)c1ccccc1OC[C@@H](O)CN | inactive |
| Cn1cc(-c2cc3c(N4CCN(c5ncc([C@@](C)(N)c6ccc(F)cc6)cn5)CC4)ncnn3c2)cn1 | active |
| COc1ccc(S(=O)(=O)N[C@H]2CC[C@@H](CCNC(=O)CN3CCOCC3)O[C@H]2CO)cc1 | inactive |
| C[C@H]1CCCCO[C@H](CN(C)S(=O)(=O)c2ccc(F)cc2)[C@@H](C)CN([C@@H](C)CO)C(=O)c2cc(NC(=O)NC3CCCCC3)ccc2O1 | inactive |

| SMILES | cytotoxicity call |
| --- | --- |
| Cn1c(=O)c2c(ncn2C[C@@H](O)CO)n(C)c1=O | inactive |
| CC1=NCCN1 | inactive |
| C[C@H](CO)N1C[C@H](C)[C@@H](CN(C)S(=O)(=O)c2cn(C)cn2)Oc2ccc(NC(=O)CCC(F)(F)F)cc2C1=O | inactive |
| C[C@@H]1CCCCO[C@H](CN(C)Cc2ccc3c(c2)OCO3)[C@H](C)CN([C@@H](C)CO)C(=O)c2cc(NC(=O)Nc3ccc4c(c3)OCO4)ccc2O1 | active |
| C[C@H](CO)N1C[C@H](C)[C@@H](CN(C)Cc2ccc(Oc3ccccc3)cc2)Oc2ccc(NC(=O)Nc3ccccc3)cc2CC1=O | inactive |
| C[C@@H]1CN([C@H](C)CO)C(=O)Cc2cc(NC(=O)CCCCCC(=O)Nc3ccccc3N)ccc2O[C@H]1CN(C)Cc1ccc(Cl)c(Cl)c1 | inactive |
| COc1ccc(NC(=O)Nc2ccc3c(c2)C(=O)N([C@H](C)CO)C[C@@H](C)[C@@H](CN(C)S(=O)(=O)c2ccccc2)OCCCC[C@H](C)O3)cc1 | inactive |
| Cc1noc(C)c1S(=O)(=O)Nc1ccc2c(c1)CC(=O)N([C@H](C)CO)C[C@@H](C)[C@@H](CN(C)Cc1ccc3c(c1)OCO3)O2 | active |
| C[C@H]1CCCCO[C@H](CN(C)Cc2ccc(C(=O)O)cc2)[C@@H](C)CN([C@@H](C)CO)C(=O)c2cc(NC(=O)Cc3ccccc3)ccc2O1 | inactive |
| C[C@@H]1CN([C@@H](C)CO)C(=O)c2cc(NC(=O)CCCCCC(=O)Nc3ccccc3N)ccc2O[C@@H](C)CCCCO[C@@H]1CN(C)CC1CCCCC1 | inactive |
| Cc1noc(C)c1NC(=O)Nc1ccc2c(c1)C(=O)N([C@@H](C)CO)C[C@H](C)[C@@H](CN(C)Cc1ccccc1)OCCCC[C@H](C)O2 | inactive |
| COc1ccc(NC(=O)Nc2ccc3c(c2)C(=O)N([C@H](C)CO)C[C@@H](C)[C@@H](CN(C)Cc2ccc(C(F)(F)F)cc2)OCCCC[C@@H](C)O3)cc1 | active |
| Cc1ccc(S(=O)(=O)N2C[C@H](O)COC[C@@H]3O[C@@H](CC(=O)NCc4ccc5c(c4)OCO5)CC[C@H]32)cc1 | inactive |
| C[C@H](CO)N1C[C@H](C)[C@@H](CN(C)C(=O)Nc2ccc3c(c2)OCO3)OCCCC[C@H](C)Oc2ccc(NC(=O)Nc3cccc4ccccc34)cc2C1=O | inactive |
| C[C@@H]1CCCCO[C@H](CN(C)C(=O)Nc2ccc(F)cc2)[C@@H](C)CN([C@H](C)CO)C(=O)c2cc(NC(=O)NC3CCCCC3)ccc2O1 | inactive |
| C[C@@H]1CN([C@H](C)CO)C(=O)c2cc(NC(=O)Nc3ccc(F)cc3)ccc2O[C@@H](C)CCCCO[C@@H]1CN(C)Cc1ccc(Cl)c(Cl)c1 | inactive |
| COc1ccc([Si](C)(C)[C@H]2[C@H](CCO)O[C@@]3(C(=O)N(Cc4ccc(N5C(=O)c6cccc7cccc5c67)cc4)c4ccccc43)[C@@H]2C)cc1 | active |
| COc1cccc(NC(=O)N(C)C[C@@H]2Oc3cc(C#CC4(O)CCCC4)ccc3S(=O)(=O)N([C@@H](C)CO)C[C@H]2C)c1 | inactive |
| C[C@H](CO)N1C[C@H](C)[C@@H](CN(C)Cc2ccc(C(F)(F)F)cc2)Oc2c(NC(=O)Nc3ccc(F)cc3)cccc2C1=O | active |
| C[C@@H]1CN([C@H](C)CO)C(=O)c2cc(NC(=O)NC3CCCCC3)ccc2O[C@@H]1CN(C)S(C)(=O)=O | inactive |
| Cc1noc(C)c1S(=O)(=O)Nc1cccc2c1O[C@@H](CN(C)S(=O)(=O)c1cccs1)[C@@H](C)CN([C@@H](C)CO)C2=O | inactive |
| C[C@H]1CN([C@@H](C)CO)C(=O)Cc2cc(NC(=O)Nc3cccc4ccccc34)ccc2O[C@@H]1CN(C)S(=O)(=O)c1ccc(Cl)cc1 | inactive |
| Cc1ccc(S(=O)(=O)c2c[nH]c(=O)[nH]2)cc1 | inactive |
| Cc1noc(C)c1NC(=O)Nc1ccc2c(c1)CC(=O)N([C@H](C)CO)C[C@@H](C)[C@@H](CN(C)Cc1ccc(-c3ccccc3)cc1)O2 | inactive |
| O=C(/C=C/c1ccc(O)c(O)c1)O[C@@H]1[C@H](O)C[C@@](O)(C(=O)O)C[C@H]1OC(=O)/C=C/c1ccc(O)c(O)c1 | inactive |

| SMILES | cytotoxicity call |
| --- | --- |
| C[C@@H]1CCCCO[C@@H](CN(C)Cc2ccccc2)[C@@H](C)CN([C@@H](C)CO)C(=O)c2cc(NC(=O)Nc3ccc(F)cc3)ccc2O1 | inactive |
| C[C@@H]1CN([C@H](C)CO)C(=O)Cc2cc(NC(=O)Nc3ccc(C(F)(F)F)cc3)ccc2O[C@H]1CN(C)Cc1ccc(-c2ccccc2)cc1 | active |
| CCCc1ccc2c(c1)CNCCC2 | inactive |
| CCCCNc1ccc(C(=O)OCCOCCOCCOCCOCCOCCOCCOCCOCCOC)cc1 | inactive |
| C[C@@H]1CN([C@@H](C)CO)S(=O)(=O)c2ccc(C#CC3(O)CCCC3)cc2O[C@H]1CN(C)C(=O)c1ccccc1 | inactive |
| CCN(CCO)CCCC(C)Nc1ccnc2cc(Cl)ccc12.O=S(=O)(O)O (stereo not given) | active |
| Cc1cc(C)c(S(=O)(=O)N2CCO[C@@H]2CNC(=O)C(=O)NCCCN2CCCC2=O)c(C)c1 | inactive |
| Cc1noc(C)c1NC(=O)N(C)C[C@@H]1OCCCC[C@@H](C)Oc2ccc(NC(=O)C3CCCCC3)cc2C(=O)N([C@H](C)CO)C[C@H]1C | inactive |
| C=CCC[C@@H](Cc1ccc(F)cc1)C(=O)OC[C@H](Cc1c[nH]c2ccccc12)NC(=O)[C@@H](CC=C)CC(=O)N(CCO)Cc1ccccc1 | inactive |
| COc1ccc(S(=O)(=O)N(C)C[C@@H]2Oc3c(NS(=O)(=O)c4ccccc4)cccc3C(=O)N([C@H](C)CO)C[C@H]2C)cc1 | inactive |
| COc1ccc2c3c(n(c2c1)C)[C@H](CO)N(C[C@]13CN(CC2CCOCC2)C1)C(=O)Cc1ccccn1 | inactive |
| C[C@@H]1CCCCO[C@H](CN(C)S(=O)(=O)c2ccc(Cl)cc2)[C@@H](C)CN([C@H](C)CO)C(=O)c2cc(NC(=O)Nc3ccc(F)cc3)ccc2O1 | inactive |
| C[C@@H]1CN([C@@H](C)CO)C(=O)c2cc(N(C)C)ccc2O[C@@H](C)CCCCO[C@@H]1CN(C)S(=O)(=O)c1cn(C)cn1 | inactive |
| CC=NN(C)C=O | inactive |
| Cc1ccc(S(=O)(=O)N(C)C[C@H]2Oc3ncc(C#CCC(C)C)cc3C(=O)N([C@H](C)CO)C[C@@H]2C)cc1 | inactive |
| CC[C@@H](C[C@@H](O)[C@@H](C)[C@H]1CC[C@H]2C3=CC(=O)[C@H]4[C@H](C)[C@@H](OC(=O)c5ccccc5)CC[C@]4(C)[C@H]3CC[C@]12C)C(C)C | inactive |
| COc1ccc2c3c([nH]c2c1)[C@H](CO)N(C[C@]13CCN(CC1)Cc1ccccc1OC)C(=O)Nc1ccc(cc1)F | inactive |
| O=C1c2c(O)cccc2Cc2cccc(O)c21 | inactive |
| C[C@@H]1CN([C@H](C)CO)C(=O)c2cc(NC(=O)CCCCCC(=O)Nc3ccccc3N)ccc2O[C@H]1CN(C)Cc1ccc(-c2ccccc2)cc1 | active |
| C[C@H]1CN([C@@H](C)CO)C(=O)c2cc(NC(=O)c3ccncc3)ccc2O[C@H]1CN(C)Cc1ccc(-c2ccccc2)cc1 | inactive |
| C[C@H](CO)N1C[C@H](C)[C@H](CN(C)S(=O)(=O)c2ccc(F)cc2)OCCCC[C@H](C)Oc2ccc(NS(=O)(=O)c3ccc(Cl)cc3)cc2C1=O | inactive |
| O=C(OCc1ccccc1)c1ccccc1 | active |
| C[C@H](CO)N1C[C@H](C)[C@H](CN(C)C(=O)Nc2ccc(F)cc2)OCCCC[C@H](C)Oc2ccc(NC(=O)NC3CCCCC3)cc2C1=O | inactive |
| Cc1ccc(S(=O)(=O)Nc2ccc3c(c2)C(=O)N([C@@H](C)CO)C[C@@H](C)[C@H](CN(C)C(=O)Nc2ccc(F)cc2)OCCCC[C@@H](C)O3)cc1 | inactive |
| C[C@H]1CN([C@@H](C)CO)C(=O)c2cccc(NC(=O)C3CCCCC3)c2O[C@@H]1CN(C)S(=O)(=O)c1cn(C)cn1 | inactive |
